# Compounds with a hit are over-represented: about 3.5% of the library has one in this group of screens.
# MITF inh: inhibitors of human MITF. O75030. AID 1259374. AlphaScreen MITF homodimerization, bead proximity signal. inhibition, % at 2.6 µM. 650,000 tested, 0.91% active; in the data active means inhibition above about 50%;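 further: 0% = vehicle wells with protein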
# GPR151 activ: human GPR151 activation; Q8TDV0; PathHunter beta-arrestin GPR151 cells, luminescence; activation, % at 11.2 µM; 650,000 tested, 1% active; AID 1508602; in the data active means activation above about 4.9%;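 further: 0% = median of compound wells and 100% = cells with positive control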
# Target sequence (Q8TDV0 whole entry, looked up): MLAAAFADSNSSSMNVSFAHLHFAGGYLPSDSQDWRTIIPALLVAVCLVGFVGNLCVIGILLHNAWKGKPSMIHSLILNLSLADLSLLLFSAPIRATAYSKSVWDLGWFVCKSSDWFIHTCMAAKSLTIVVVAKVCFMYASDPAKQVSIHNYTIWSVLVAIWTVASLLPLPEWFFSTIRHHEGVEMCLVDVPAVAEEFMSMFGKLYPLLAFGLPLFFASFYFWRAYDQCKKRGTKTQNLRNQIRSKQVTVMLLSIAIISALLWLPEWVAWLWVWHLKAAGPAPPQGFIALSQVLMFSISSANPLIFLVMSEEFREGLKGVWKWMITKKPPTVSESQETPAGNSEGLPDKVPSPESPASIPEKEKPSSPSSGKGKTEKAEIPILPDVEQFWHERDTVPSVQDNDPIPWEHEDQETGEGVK
# TEAD-YAP inh: TEAD-YAP interaction inhibition; inhibition, % at 9.12 µM; 640,000 tested, 1.4% active; HEK-TIYL cells, TEAD-Gal4/YAP UAS-luciferase luminescence; in the data active means inhibition above about 32%;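 further: 0% = median of test compound wells and 100% = reference inhibitor wells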
# FBW7 act: human FBW7 E3 ligase activation, primary screen | normalized activity (activation), % at 26.1 µM | 650,000 tested, 0.13% active | AlphaScreen FBW7–phospho-cyclin E peptide binding, activator screen; in the data active means normalized activity above about 1.9%;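 further: purified mutant Fbw7 with reduced substrate affinity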
# MITF inh conf: confirmation of human MITF inhibitors | AlphaScreen MITF homodimerization, biotin/His-MITF beads | 4,700 tested, 16% active | AID 1259372 | shares compounds with MITF inh | inhibition, % at 2.6 µM;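 active means inhibition above a cutoff derived from the DMSO control wells, cut at about 28% in these data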;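 further: 0% = MITF dimer wells with DMSO only; inhibitors lower the bead chemiluminescence by keeping MITF from dimerizing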
# AlphaScreen DR: optically interferes with AlphaScreen signal in dose response. shares compounds with MITF inh. AlphaScreen optical interference counterscreen, cell-free. IC50, µM. 480 tested, 6% active. AID 1259373; call rule not given here
# AS interf ctr: optically interferes with AlphaScreen signal. shares compounds with MITF inh. LysRS AlphaScreen counterscreen, signal interference, triplicate. inhibition, % at 2.6 µM. 4,700 tested, 7.6% active. AID 1259376;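 active means inhibition above a cutoff derived from the DMSO control wells, cut at about 30% in these data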
# Numbers without * were called inactive; . = no result shown.
SMILES,MITF inh,GPR151 activ,TEAD-YAP inh,FBW7 act,MITF inh conf,AS interf ctr,others
CC(C)c1ccc(CN2CCc3nnc(C(NS(C)(=O)=O)C(C)C)n3CC2)cc1 (centres undefined),4,-1,7,0,.,.,
CC(=O)c1ccc(OCCN2CCN(C)CC2)cc1,66*,-1,-3,0,11,20,
CNC(=O)OCc1ccc(-c2ccc(C)cc2)o1,1,0,-26,-1,.,.,
O=C(NNC(=S)NCC1CCCO1)c1ccccn1 (centres undefined),118*,1,23,-2,116*,100*,
Cc1cccc(NC(=O)C2C3C=CC(C4CC34)C2C(=O)O)c1C (centres undefined),55*,4,5,0,17,15,
CCN(CC)CCNS(=O)(=O)c1ccc2[nH]cc(C(=O)O)c(=O)c2c1,52*,0,2,0,5,5,
CN(C)CCOc1cccc(C(F)(F)F)c1,88*,2,-1,-1,6,8,
Cc1sc(NC(=O)Cn2nnc3c(cnn3-c3ccccc3)c2=O)c(C#N)c1C,6,1,0,0,.,.,
CCC(C)NC(=O)c1ccccc1NC(=O)c1cccc([N+](=O)[O-])c1 (centres undefined),19,0,1,1,.,.,
O=C(CCNc1c(N2CCCC2)c(=O)c1=O)Nc1ccc(F)c(Cl)c1,-1,2,11,0,.,.,
COc1cccc(OC)c1C(=O)N=c1sc2cc(F)ccc2n1C,11,2,9,0,.,.,
CCc1ccccc1NC(=O)c1cc(S(=O)(=O)N2CC3CC(C2)c2cccc(=O)n2C3)ccc1F (centres undefined),20,0,1,1,.,.,
CCCCCn1c(=O)c2c(nc3n2CCCN3c2ccccc2)n(C)c1=O,2,1,-5,0,.,.,
CC(CCc1ccccc1)NCc1nc2ccsc2c(=O)[nH]1 (centres undefined),52*,0,2,1,3,0,
CCC(C(=O)Nc1ccc(-c2cn3nc(OC)ccc3n2)cc1)c1ccccc1 (centres undefined),11,-1,-4,1,.,.,
CCCC(=O)c1ccc(OCc2cc(C(C)=O)ccc2OC)cc1,23,1,4,1,.,.,
c1ccc2cc(CN3CCSCC3)ccc2c1,57*,1,-6,0,1,0,
Cc1cccc(N2C(=O)C3C4C=CC(O4)C3C2=O)c1C (centres undefined),51*,0,6,-1,-1,10,
COc1cccc(CN(CCN(C)C)C(=O)c2cnc3cc(-c4cn[nH]c4)ccn23)c1,-4,-2,-10,0,.,.,
COc1ccc(CN2CCN(Cc3ccccc3[N+](=O)[O-])CC2)c(OC)c1,52*,-1,-4,0,5,12,
CCCCNCC(=O)Nc1ccccc1N1CCCCCC1,12,0,4,0,.,.,
CCc1cccc(OCCn2ccnc2)c1,54*,0,-3,0,4,6,
COc1ccc(CN2CCC(N3CC(C)OC(C)C3)CC2)c(OC)c1 (centres undefined),95*,0,10,0,-17,-4,
Nc1cc(C(=O)OCC(=O)NCCc2ccc(Cl)cc2Cl)ccc1Cl,1,0,13,0,.,.,
O=C(COc1ccccc1C(=O)OC1CCCC1=O)Nc1cccc(C(F)(F)F)c1 (centres undefined),62*,2,6,0,72*,3,AlphaScreen DR=>6.8
SMILES,MITF inh,GPR151 activ,TEAD-YAP inh,FBW7 act,MITF inh conf,AS interf ctr,others
Oc1ccc(CNc2ccc(F)cc2)c2cccnc12,66*,-2,11,-1,104*,100*,
COc1ccc(C)cc1NS(=O)(=O)c1ccc(C)cc1,-13,-1,7,0,.,.,
COc1cccc(/C=C(\C#N)c2nc(C3CC3)cs2)c1,-15,0,-48,0,.,.,
CC1CCCC(C)N1C(=O)COC(=O)c1cccc(Br)c1 (centres undefined),6,0,5,0,.,.,
COc1ccc2ccccc2c1CN1CCN(C(=O)c2cccnc2)CC1,50,-1,0,0,.,.,
Cc1ccc(O)c(N/C=C/C(=O)c2ccc(F)cc2)c1,13,-1,-57,0,.,.,
CCOC(=O)N1CCN(S(=O)(=O)c2ccc(C(=O)Nc3ccc4sc(C)nc4c3)cc2)CC1,14,2,6,1,.,.,
NC(=O)C1CCN(CC(=O)NCCc2ccccc2)CC1,57*,5,3,0,-4,-4,
Cc1ccnc(SCc2cc(=O)c(OC(=O)c3cccc4ccccc34)co2)n1,10,-1,3,0,.,.,
COC(=O)c1ccc(/C=N/NC(=O)c2[nH]nc3c2CCc2ccccc2-3)cc1,18,-2,-1,0,.,.,
